# Where “and” joins values, the source holds several entries; their conditions need not be identical. Identical values can stand only once. Calls of active or inactive are those of the source.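 The calls were made as follows, unless noted: active = compounds whose cell count with miR-34 switched on is under 0.7 times the count with it off; inactive = the rest.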
# Assays:
# [1] = compounds altering viability of human ES cells (AID 493140; call rule not given here;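 also: cells exposed to compounds for four days before counting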); details: human embryonic stem cell survival screen; stronger effect = higher value
# [2] = P. berghei load reduction in hepatocytes – cell-based, HepG2, luciferase luminescence, HepG2 viability, primary screen (AID 624349; in the data active = parasite load remaining mostly below about 12%, no sharp cut-off; inactive = mostly above about 10%;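 also: 100% = mean of DMSO negative control wells on the same plate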); details: P. berghei liver stage in HepG2, luciferase luminescence, concentration not given here; parasite load remaining: stronger effect = lower value; viability: measured here: HepG2 viability without parasites
# [3] = Wnt pathway potentiators raising nuclear beta-catenin – imaging, WNT3A-conditioned medium, mouse C2C12, NPC library, primary screen (AID 1117326; in the data active = nuclear beta-catenin stimulation mostly above about 4.2%, no sharp cut-off; inactive = mostly below about 10%); details: stronger effect = higher value
# [4] = stimulators of insulin release from INS-1E, primary screen, cell-based, 5 mM glucose, NPC library (AID 1117329;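 active = compound raises insulin release from rat beta cells at 5 mM glucose, no numeric limit stated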); details: rat INS-1E insulin secretion, at 10 µM, stronger effect = higher value
# [5] = growth inhibition of GSK3B-pretreated HCT116 cells – cell-based, CellTiter-Glo, 0.2 to 20 µM (AID 1117336;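 active = compounds lowering colon cancer cell viability after pretreatment blocking the GSK3B kinase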); details: HCT116 viability after GSK3B inhibitor, at 20 µM, stronger effect = higher value
# [6] = inhibition of endothelial tube formation, primary screen, imaging, VEGF stimulated, CD31 staining, tube area, NPC library (AID 1117340;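 active = compound that reduces growth-factor-driven endothelial tube area in a mixed cell culture, no cutoff stated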); details: VEGF-stimulated ADSC/ECFC co-culture, at 10 µM, stronger effect = higher value
# [7] = GLP1 release stimulators, primary, NCI-H716, NPC library (AID 1117341;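 active = compound raises GLP1 secretion from the human gut endocrine cells, with no numeric limit stated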); details: NCI-H716 cells, at 10 µM, stronger effect = higher value
# [8] = HCT116 colon cancer cell growth inhibition, primary screen, CellTiter-Glo luminescence, NPC library (AID 1117342;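 active = compounds that lower survival of HCT116 colon cancer cells in the luminescence readout, no numeric limit stated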); details: at 20 µM (top of the series)
# [9] = reduced SW480 viability measured with CellTiter-Glo, NPC library, primary (AID 1117343;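 active = compounds that lower viability of the colon cancer cells in the luminescence readout, with no numeric limit stated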); details: CellTiter-Glo luminescence; at 20 µM (top of the series) unless noted
# [10] = NPC library primary testing for decreased DLD-1 cell viability via CellTiter-Glo (AID 1117346;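 active = compounds that lower survival of DLD-1 colon cancer cells in the luminescence readout, no cutoff given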); details: DLD-1 viability, CellTiter-Glo luminescence; at 20 µM (top of the series)
# [11] = EMT-state selective cytotoxicity in co-culture – imaging, PC-3E GFP, TEM4-18 mCherry, primary screen (AID 1345086;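 active = compounds killing one labelled cell type while sparing the other, by normalised counts and ratio limits, not self-fluorescent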;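 as to all read-outs here: cells exposed to compound for 72 h before imaging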;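 as to red/green cell ratio (normalised): normalised mesenchymal count divided by normalised epithelial count so high means epithelial killing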); details: PC-3E GFP / TEM4-18 mCherry co-culture, imaging cell counts, at 1 µM; for red/green cell ratio (normalised): actives lie on both sides, counts scaled to control wells, 1 = unselective
# [12] = viability loss with induced miR-34 in A549 – imaging, A549 dox-inducible miR-34, nuclei and caspase counts, primary screen (AID 1347080); details: A549 miR-34 inducible, Hoechst nuclei count, 48 h
# [13] = MELAS cybrid and Rieske KO viability enhancers – cell-based, MELAS cybrids, Rieske KO mouse fibroblasts, CellTiter-Glo, primary screen (AID 1508586;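 active = mean z-score across replicates of 1.96 or higher in either the MELAS or the Rieske mutant cell line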;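 also: z relative to plate mean and SD of compound and empty wells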); details: low glucose
# [14] = molecular target: NAD(+) hydrolase SARM1 (Homo sapiens) (UniProt Q6SZW1); assay: blocking NAD cleavage by SARM1 SAM-TIR – cell lysate, NAD-Glo luminescence (AID 1508614;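 active = compound whose remaining NAD level is above about 45 nM, limit read from the data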;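 also: higher remaining NAD means stronger inhibition of SARM1 NADase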); details: SAM-TIR HEK293T lysate NADase, at 1 µM, stronger effect = higher value
# NAD(+) hydrolase SARM1 (Homo sapiens), sequence (Q6SZW1 whole entry, looked up): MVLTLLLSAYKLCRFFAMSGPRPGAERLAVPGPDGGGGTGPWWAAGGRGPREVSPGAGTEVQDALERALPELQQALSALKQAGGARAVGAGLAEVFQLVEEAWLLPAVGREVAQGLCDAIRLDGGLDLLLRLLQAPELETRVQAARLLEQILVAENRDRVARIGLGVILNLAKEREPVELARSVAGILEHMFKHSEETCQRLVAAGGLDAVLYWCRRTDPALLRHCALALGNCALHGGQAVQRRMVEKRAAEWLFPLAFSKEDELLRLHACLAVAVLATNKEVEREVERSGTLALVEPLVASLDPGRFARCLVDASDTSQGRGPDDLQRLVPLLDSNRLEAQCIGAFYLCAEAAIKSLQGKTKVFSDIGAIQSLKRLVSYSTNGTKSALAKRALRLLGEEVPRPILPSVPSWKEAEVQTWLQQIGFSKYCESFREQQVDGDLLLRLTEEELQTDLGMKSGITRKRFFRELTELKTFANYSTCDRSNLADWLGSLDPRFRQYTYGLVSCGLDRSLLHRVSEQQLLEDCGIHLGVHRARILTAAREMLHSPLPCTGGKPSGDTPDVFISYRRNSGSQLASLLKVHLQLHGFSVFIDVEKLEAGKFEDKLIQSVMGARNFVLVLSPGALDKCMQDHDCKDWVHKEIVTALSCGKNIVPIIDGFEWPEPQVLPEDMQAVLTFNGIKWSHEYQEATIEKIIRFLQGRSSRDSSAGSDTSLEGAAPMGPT
# [15] = measured here: epithelial PC-3E GFP cell survival
# [16] = measured here: mesenchymal TEM4-18 mCherry cell survival
# [17] = stronger effect = lower value, cell number ratio, induced over uninduced
# [18] = measured here: relative caspase fold change +Dox/-Dox
# [19] = measured here: total cells with miR-34 induction, stronger effect = lower value
# [20] = measured here: total cells without miR-34 induction
# [21] = MELAS cybrid survival, CellTiter-Glo 48 h, stronger effect = higher value
# [22] = Rieske KO mouse fibroblast survival, CellTiter-Glo 72 h
smiles,measurement,setting,value
CCCCOC(=O)c1ccc(O)cc1,survival,[1],2.33 (inactive)
same,parasite load remaining,[2],105% (inactive) and 43.2% (inactive)
same,viability,[2],94.2% and 99.8%
same,nuclear beta-catenin stimulation,[3]; at 10 µM,1.7% (inactive)
same,nuclear beta-catenin stimulation,"[3]; stimulation, at 2 µM",1.9%
same,insulin secretion stimulation,[4],4.6% (inactive)
same,viability decrease,[5],-64.4% (inactive)
same,tube area decrease,[6],17% (inactive)
same,GLP1 secretion stimulation,[7],-6.3% (inactive)
same,inhibition of viability,[8],15% (inactive)
same,viability decrease (inhibition),[9],67.9% (active)
same,viability decrease (inhibition),[10],9.6% (inactive)
same,red/green cell ratio (normalised),[11],1.09 (inactive)
same,normalised cell number,[11]; [15],1.43
same,normalised cell number,[11]; [16],1.56
same,fold change,[12]; [17],0.899 (inactive) and 0.857 (inactive)
same,fold change,[12]; [18],1.34 and 7.37
same,cell count,[12]; [19],8710 and 10100
same,cell count,[12]; [20],9690 and 11800
same,z-score,[13]; [21],0.705 (inactive)
same,z-score,[13]; [22],-0.347
same,remaining NAD,[14],10 nM (inactive)
CC(=O)CC(c1ccc([N+](=O)[O-])cc1)c1c(O)c2ccccc2oc1=O (stereo unspecified),survival,[1],21.3 (inactive)
same,parasite load remaining,[2],45.5% (inactive) and 55% (inactive)
same,viability,[2],108% and 91.9%
same,nuclear beta-catenin stimulation,[3]; at 10 µM,-1.1% (inactive)
same,nuclear beta-catenin stimulation,"[3]; stimulation, at 2 µM",-1.3%
same,insulin secretion stimulation,[4],0.6% (inactive)
same,viability decrease,[5],-2.5% (inactive)
same,tube area decrease,[6],-40.9% (inactive)
same,GLP1 secretion stimulation,[7],-5.1% (inactive)
same,inhibition of viability,[8],4.3% (inactive)
same,viability decrease (inhibition),[9],21.6% (inactive)
same,viability decrease (inhibition),[10],4.6% (inactive)
same,red/green cell ratio (normalised),[11],0.82 (inactive)
same,normalised cell number,[11]; [15],1.28
same,normalised cell number,[11]; [16],1.05
same,fold change,[12]; [17],0.921 (inactive)
same,fold change,[12]; [18],1.68
same,cell count,[12]; [19],7660
same,cell count,[12]; [20],8320
same,z-score,[13]; [21],0.273 (inactive)
same,z-score,[13]; [22],0.192
same,remaining NAD,[14],10 nM (inactive)
Oc1c(I)cc(Cl)c2cccnc12,survival,[1],4.42 (inactive)
same,parasite load remaining,[2],11.3% (inactive) and 21.8% (inactive)
same,viability,[2],89.4% and 95.4%
same,nuclear beta-catenin stimulation,[3]; at 10 µM,55.7% (active)
same,nuclear beta-catenin stimulation,"[3]; stimulation, at 2 µM",6%
same,insulin secretion stimulation,[4],-0.1% (inactive)
same,viability decrease,[5],82% (active)
same,tube area decrease,[6],110% (active)
same,GLP1 secretion stimulation,[7],-5% (inactive)
same,inhibition of viability,[8],81.2% (active)
same,viability decrease (inhibition),[9],127% (active)
same,viability decrease (inhibition),[10],97.8% (active)
same,red/green cell ratio (normalised),[11],1 (inactive)
same,normalised cell number,[11]; [15],0.99
same,normalised cell number,[11]; [16],0.99
same,fold change,[12]; [17],1.06 (inactive) and 0.786 (inactive)
same,fold change,[12]; [18],0.681 and 1.8
same,cell count,[12]; [19],5310 and 5470
same,cell count,[12]; [20],5010 and 6960
same,z-score,[13]; [21],0.113 (inactive)
same,z-score,[13]; [22],-0.741
same,remaining NAD,[14],10 nM (inactive)
CN1CCC(=C2c3ccccc3CCc3cccnc32)CC1,nuclear beta-catenin stimulation,[3]; at 10 µM,-2.3% (inactive)
same,nuclear beta-catenin stimulation,"[3]; stimulation, at 2 µM",-0.6%
same,insulin secretion stimulation,[4],9.4% (inactive)
same,viability decrease,[5],-3.7% (inactive)
same,tube area decrease,[6],15.1% (inactive)
same,GLP1 secretion stimulation,[7],2.5% (inactive)
same,inhibition of viability,[8],-2.7% (inactive)
same,viability decrease (inhibition),[9],13.6% (inactive)
same,viability decrease (inhibition),[10],-0.2% (inactive)
same,red/green cell ratio (normalised),[11],0.76 (inactive)
same,normalised cell number,[11]; [15],1.26
same,normalised cell number,[11]; [16],0.95
same,fold change,[12]; [17],0.929 (inactive) and 0.835 (inactive)
same,fold change,[12]; [18],0.933 and 0.421 and 1.15
same,cell count,[12]; [19],8510 and 8540 and 7120
same,cell count,[12]; [20],9160 and 9200 and 8530
same,z-score,[13]; [21],-0.226 (inactive) and -0.309 (inactive) and -0.701 (inactive)
same,z-score,[13]; [22],-0.00379 and -0.328 and -0.133
same,remaining NAD,[14],10 nM (inactive)
Cc1ncc(CO)c(CO)c1O,survival,[1],7.67 (inactive)
same,parasite load remaining,[2],121% (inactive) and 68.6% (inactive) and 52.2% (inactive)
same,viability,[2],108% and 75.6% and 94.6%
same,nuclear beta-catenin stimulation,[3]; at 10 µM,0.1% (inactive)
same,nuclear beta-catenin stimulation,"[3]; stimulation, at 2 µM",0.9%
same,insulin secretion stimulation,[4],-1.8% (inactive)
same,viability decrease,[5],4.5% (inactive)
same,tube area decrease,[6],-14.1% (inactive)
same,GLP1 secretion stimulation,[7],3.1% (inactive)
same,inhibition of viability,[8],-18.3% (inactive)
same,viability decrease (inhibition),[9],23.7% (inactive)
same,viability decrease (inhibition),[10],3.95% (inactive)
same,red/green cell ratio (normalised),[11],0.91 (inactive)
same,normalised cell number,[11]; [15],1.07
same,normalised cell number,[11]; [16],0.97
same,fold change,[12]; [17],0.859 (inactive) and 0.971 (inactive) and 0.904 (inactive)
same,fold change,[12]; [18],1.28 and 0.606 and 6.28
same,cell count,[12]; [19],9040 and 7900 and 12400
same,cell count,[12]; [20],10500 and 8140 and 13700
same,z-score,[13]; [21],-0.22 (inactive) and 0.248 (inactive)
same,z-score,[13]; [22],-0.0864 and 0.109
same,remaining NAD,[14],10 nM (inactive)
CC(=O)Oc1cc(C(C)C)c(OCCN(C)C)cc1C,survival,[1],24.8 (inactive)
same,parasite load remaining,[2],26.2% (inactive) and 99.2% (inactive)
same,viability,[2],48.6% and 93%
same,nuclear beta-catenin stimulation,[3]; at 10 µM,-2.5% (inactive)
same,nuclear beta-catenin stimulation,"[3]; stimulation, at 2 µM",-1%
same,insulin secretion stimulation,[4],5.5% (inactive)
same,viability decrease,[5],19.7% (inactive)
same,tube area decrease,[6],-2.1% (inactive)
same,GLP1 secretion stimulation,[7],2.8% (inactive)
same,inhibition of viability,[8],2.17% (inactive)
same,viability decrease (inhibition),[9],20.7% (inactive)
same,viability decrease (inhibition),[10],-14.3% (inactive)
same,red/green cell ratio (normalised),[11],1.11 (inactive)
same,normalised cell number,[11]; [15],0.81
same,normalised cell number,[11]; [16],0.9
same,fold change,[12]; [17],1.09 (inactive) and 0.875 (inactive)
same,fold change,[12]; [18],0.909 and 1.24
same,cell count,[12]; [19],11300 and 8650
same,cell count,[12]; [20],10400 and 9890
same,z-score,[13]; [21],0.238 (inactive)
same,z-score,[13]; [22],-0.428
same,remaining NAD,[14],10 nM (inactive)
CCN(CC)CCc1nc(-c2ccccc2)no1,survival,[1],3.33 (inactive)
same,parasite load remaining,[2],66.5% (inactive)
same,viability,[2],105%
same,nuclear beta-catenin stimulation,[3]; at 10 µM,2% (inactive)
same,nuclear beta-catenin stimulation,"[3]; stimulation, at 2 µM",1.3%
same,insulin secretion stimulation,[4],-0.7% (inactive)
same,viability decrease,[5],-19.4% (inactive)
same,tube area decrease,[6],-1% (inactive)
same,GLP1 secretion stimulation,[7],3.1% (inactive)
same,inhibition of viability,[8],-2.53% (inactive)
same,viability decrease (inhibition),[9],10% (inactive)
same,viability decrease (inhibition),[10],-2.9% (inactive)
same,red/green cell ratio (normalised),[11],0.94 (inactive)
same,normalised cell number,[11]; [15],1.14
same,normalised cell number,[11]; [16],1.07
same,fold change,[12]; [17],0.948 (inactive) and 0.876 (inactive)
same,fold change,[12]; [18],0.926 and 0.982
same,cell count,[12]; [19],8840 and 9090
same,cell count,[12]; [20],9330 and 10400
same,z-score,[13]; [21],0.0836 (inactive)
same,z-score,[13]; [22],-0.0837
same,remaining NAD,[14],10 nM (inactive)

# Source: PubChem BioAssay
